PAFAH1B3 inh – PAFAH1B3 enzyme inhibitors, primary screen, biochemical, fluorescence polarization, human. inhibition, % at 3.39 µM. AID 492972, 2010. Platelet-activating factor acetylhydrolase IB subunit alpha1 (Homo sapiens), Q15102. recombinant PAFAH1B3, FP-rhodamine probe. 340,000 compounds, 0.28% hits;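 active means inhibition above the screen-wide average of all tested compounds plus 3 SD, cut at about 25% in these data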;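 further: 0% = enzyme with DMSO only and 100% = wells lacking PAFAH1B3 protein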
pPAFAH FP inh – pPAFAH enzyme inhibitors, primary screen, biochemical, fluorescence polarization, human. Platelet-activating factor acetylhydrolase (Homo sapiens), Q13093. recombinant pPAFAH, FP-rhodamine probe fluorescence polarization. inhibition, % at 3.39 µM. 330,000 compounds, 1.5% hits;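 active means inhibition above the mean inhibition across the screen plus 3 SD, cut at about 25% in these data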;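 further: inhibitors block binding of the rhodamine activity-based probe so polarization drops; 0% = enzyme with DMSO and 100% = wells lacking pPAFAH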
PAFAH1B2 inh – PAFAH1B2 enzyme inhibitors, primary screen, biochemical, fluorescence polarization, human. recombinant PAFAH1B2, FP-rhodamine activity probe. Platelet-activating factor acetylhydrolase IB subunit alpha2 (Homo sapiens), P68402. AID 492953, 2010. inhibition, % at 3.39 µM. 340,000 compounds, 1.2% hits;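 active means inhibition above the mean of all tested compounds plus 3 SD, cut at about 24% in these data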;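 further: 0% = enzyme with DMSO and 100% = wells lacking PAFAH1B2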
Target sequence (P68402 whole entry, looked up): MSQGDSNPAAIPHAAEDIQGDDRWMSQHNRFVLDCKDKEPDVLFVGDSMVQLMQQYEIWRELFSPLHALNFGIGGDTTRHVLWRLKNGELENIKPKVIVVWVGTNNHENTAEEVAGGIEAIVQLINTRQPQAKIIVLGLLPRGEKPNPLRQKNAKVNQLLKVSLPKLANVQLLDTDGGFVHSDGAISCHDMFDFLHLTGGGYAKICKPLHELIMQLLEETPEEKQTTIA
PAFAH2 inh – PAFAH2 enzyme inhibitors, primary screen, biochemical, fluorescence polarization, human; recombinant PAFAH2, FP-rhodamine activity probe; 340,000 compounds, 0.99% hits; Platelet-activating factor acetylhydrolase 2, cytoplasmic (Homo sapiens), Q99487; inhibition, % at 3.39 µM; AID 492956, 2010;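 active means inhibition above the mean over all tested compounds plus 3 SD, cut at about 30% in these data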;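 further: inhibitors block probe labeling of enzyme so polarization drops; 0% = enzyme with DMSO and 100% = wells lacking PAFAH2 protein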
Fam108B counter – mouse Fam108B serine hydrolase inhibitors, primary screen, counter-screen for RBBP9 inhibitor project, biochemical, fluorescence polarization | recombinant Fam108B, FP-Rh probe fluorescence polarization | inhibition, % at 9.51 µM | 300,000 compounds, 0.33% hits;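 active means inhibition above the screen mean inhibition plus 3 SD, computed separately per campaign, cut at about 18% in these data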;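 further: inhibitors lower polarization as less probe binds the enzyme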
PME-1 primary – PME-1 inhibitors via competitive probe labeling, primary screen, biochemical, fluorescence polarization, FP-Rh probe, HTS; recombinant PME-1; inhibition, % at 5.9 µM; 320,000 compounds, 0.53% hits;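 active means inhibition above the campaign mean of all compounds plus 3 SD, cut at about 26% in these data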;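 further: competitive labeling of PME-1 active site by serine hydrolase directed probe; 0% = PME-1 with DMSO and 100% = wells lacking PME-1 enzyme; inhibitors block probe labeling so polarization falls and inhibition rises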
Target sequence (Q9Y570 whole entry, looked up): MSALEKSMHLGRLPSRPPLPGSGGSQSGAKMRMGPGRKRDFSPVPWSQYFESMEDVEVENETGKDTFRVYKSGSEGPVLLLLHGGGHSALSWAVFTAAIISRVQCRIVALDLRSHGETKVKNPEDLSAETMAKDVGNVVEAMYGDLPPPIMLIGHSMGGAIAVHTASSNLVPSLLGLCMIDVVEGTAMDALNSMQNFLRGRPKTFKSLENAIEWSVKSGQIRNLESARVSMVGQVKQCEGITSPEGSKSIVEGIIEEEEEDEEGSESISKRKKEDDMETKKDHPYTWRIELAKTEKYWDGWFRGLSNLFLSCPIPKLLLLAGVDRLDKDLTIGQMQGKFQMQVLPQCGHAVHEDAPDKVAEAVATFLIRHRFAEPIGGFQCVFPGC
PAFAH2 confirm – PAFAH2 enzyme inhibitors, confirmation, biochemical, fluorescence polarization, human. shares compounds with PAFAH2 inh. recombinant PAFAH2, FP-rhodamine activity probe. inhibition, % at 3.39 µM. 2,300 compounds, 65% hits;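 active means mean inhibition over three repeats above a set limit taken from the earlier primary screen, cut at about 30% in these data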;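 further: inhibitor blocks binding of rhodamine activity probe so polarization falls; 0% = enzyme with DMSO and 100% = wells lacking PAFAH2 protein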
Numbers without * were called inactive. Hits are enriched below; roughly 2.9% of the tested compounds scored in any of these assays.

How did Cc1ccc(S(=O)(=O)N(C)C)cc1NC(=O)COC(=O)/C=C/c1ccc2c(c1)OCO2 do in these assays?
PAFAH1B3 inh: 0; pPAFAH FP inh: 3; PAFAH1B2 inh: -2; PAFAH2 inh: 57*; Fam108B counter: -6; PME-1 primary: 7; PAFAH2 confirm: 47*

Results for C=CCNC(=O)COC(=O)c1ccc(C)c(NC(=O)c2ccco2)c1 ?
PAFAH1B3 inh: 0; pPAFAH FP inh: 1; PAFAH1B2 inh: 5; PAFAH2 inh: 36*; Fam108B counter: -1; PME-1 primary: -1; PAFAH2 confirm: 30*

How did O=c1c(O[C@H]2O[C@@H](CO)[C@H](O)[C@@H](O)[C@@H]2O)c(-c2ccc(O)cc2)oc2cc(O)cc(O)c12 do in these assays?
PAFAH1B3 inh: 2; pPAFAH FP inh: -3; PAFAH1B2 inh: 3; PAFAH2 inh: 2; PME-1 primary: 5

How did O=c1c2c(nc3cc(-c4ccccc4)[nH]n13)CCS2 do in these assays?
PAFAH1B3 inh: 5; pPAFAH FP inh: 11; PAFAH1B2 inh: 12; PAFAH2 inh: 43*; Fam108B counter: 1; PME-1 primary: -3; PAFAH2 confirm: 4

What do the screens show for `CC1CCN(C(=O)COC(=O)c2ccc(Br)o2)CC1`?
PAFAH1B3 inh: 3; pPAFAH FP inh: 7; PAFAH1B2 inh: 6; PAFAH2 inh: 7; Fam108B counter: -1; PME-1 primary: 1

Results for O=C(c1ccccc1)c1ccc(N2CCOCC2)cc1 ?
PAFAH1B3 inh: 16; PAFAH1B2 inh: 3; PAFAH2 inh: -7

Results for CCCC(=O)NC(c1ccc(OC)c(OC)c1)c1cc(Cl)c2cccnc2c1O (stereo unspecified) ?
PAFAH1B3 inh: 6; pPAFAH FP inh: 9; PAFAH1B2 inh: 5; PAFAH2 inh: 4; Fam108B counter: 6; PME-1 primary: 4

How did O=C1C=CC(=O)C(CNc2ccc(C(=O)OCc3ccccc3)cc2)=C1 do in these assays?
PAFAH1B3 inh: 15; PAFAH1B2 inh: 8; PAFAH2 inh: 59*; PAFAH2 confirm: 37*

What do the screens show for `CCN(CC)S(=O)(=O)c1cccc(NC(=O)COC(=O)/C=C/c2ccco2)c1`?
PAFAH1B3 inh: 1; pPAFAH FP inh: 15; PAFAH1B2 inh: 0; PAFAH2 inh: 33*; Fam108B counter: 0; PME-1 primary: -1; PAFAH2 confirm: 24

How did Cc1c(C(=O)OCC(=O)NCC2CCCO2)oc2ccccc12 (stereo unspecified) do in these assays?
PAFAH1B3 inh: 14; pPAFAH FP inh: 6; PAFAH1B2 inh: 8; PAFAH2 inh: 6

What do the screens show for `CCN(c1ccc(NC(=O)COC(=O)c2ccc(C)c(S(=O)(=O)N3CCOCC3)c2)cc1)C(C)C`?
PAFAH1B3 inh: -3; pPAFAH FP inh: 14; PAFAH1B2 inh: 1; PAFAH2 inh: 39*; Fam108B counter: 2; PME-1 primary: 5; PAFAH2 confirm: 23

What do the screens show for `O=C(c1ccccc1)c1ccc(O)c(O)c1O`?
PAFAH1B3 inh: 21; PAFAH1B2 inh: 9; PAFAH2 inh: 38*; PAFAH2 confirm: 42*

How did CCn1c(/C=C/c2ccccc2F)nc2ccccc2c1=O do in these assays?
PAFAH1B3 inh: 9; PAFAH1B2 inh: 3; PAFAH2 inh: -8

What do the screens show for `C(=NN=C(NN=Cc1cccs1)NN=Cc1cccs1)c1cccs1`?
PAFAH1B3 inh: 3; PAFAH1B2 inh: 1; PAFAH2 inh: -4

Results for CC(C)c1ncc(S(=O)(=O)c2ccc(C(F)(F)F)cn2)c(N)n1 ?
PAFAH1B3 inh: 1; pPAFAH FP inh: 4; PAFAH1B2 inh: 3; PAFAH2 inh: 12; Fam108B counter: -1; PME-1 primary: -4

What do the screens show for `O=C(COC(=O)c1ccc(F)c(S(=O)(=O)N2CCOCC2)c1)NCc1ccc(F)cc1`?
PAFAH1B3 inh: 11; pPAFAH FP inh: 0; PAFAH1B2 inh: 2; PAFAH2 inh: 33*; PAFAH2 confirm: 25

Results for CN(CC(=O)Nc1ccccc1Cl)C(=O)COC(=O)/C=C/c1cccs1 ?
PAFAH1B3 inh: 7; pPAFAH FP inh: 3; PAFAH1B2 inh: 1; PAFAH2 inh: 3; PME-1 primary: -4

Results for Nc1nn(-c2ccccc2)c(N)c1N=Nc1ccccc1F ?
PAFAH1B3 inh: 9; pPAFAH FP inh: 7; PAFAH1B2 inh: 2; PAFAH2 inh: 6; Fam108B counter: 4; PME-1 primary: 7

What do the screens show for `CC1(C)CCCN(C(=O)c2coc(=O)c(Br)c2)C1`?
PAFAH1B3 inh: 11; PAFAH1B2 inh: 7; PAFAH2 inh: 48*; PAFAH2 confirm: 21

What do the screens show for `CN(C)c1ccc(C2Nc3cccc4cccc(c34)N2)cc1`?
PAFAH1B3 inh: 5; pPAFAH FP inh: -5; PAFAH1B2 inh: -1; PAFAH2 inh: -2; Fam108B counter: 7; PME-1 primary: 12

How did CC(NC(=O)COC(=O)c1ccccc1F)C1CC2CCC1C2 (stereo unspecified) do in these assays?
PAFAH1B3 inh: 11; pPAFAH FP inh: 5; PAFAH1B2 inh: 19; PAFAH2 inh: 76*; PAFAH2 confirm: 63*

What do the screens show for `Cc1ccc(NC(=O)CSc2ncc3ccccn23)cc1`?
PAFAH1B3 inh: 4; pPAFAH FP inh: 6; PAFAH1B2 inh: 5; PAFAH2 inh: 4; Fam108B counter: 3; PME-1 primary: 5

How did Cn1c(=O)c2nc(Cl)c(-c3ccccc3)nc2n(C)c1=O do in these assays?
PAFAH1B3 inh: 2; pPAFAH FP inh: -3; PAFAH1B2 inh: -1; PAFAH2 inh: 33*; Fam108B counter: 4; PME-1 primary: 4; PAFAH2 confirm: 38*

What do the screens show for `Cc1cccc(NC(=O)COC(=O)CC2CCCC2)c1C`?
PAFAH1B3 inh: -3; PAFAH1B2 inh: 5; PAFAH2 inh: 52*; PAFAH2 confirm: 38*
